# The supplement of paper PMC4166925
# ± gives the standard deviation of the averaged measurements. Over roughly 33,000 sequences, “E-score (dimensionless, -0.5 to 0.5)” has its median near -0.046; the highest 2% begin near 0.36. The full list was thinned out, with the highest values kept by preference.
# System: T1, SpTbr T-box DNA-binding domain (GST fusion)
# T1 sequence: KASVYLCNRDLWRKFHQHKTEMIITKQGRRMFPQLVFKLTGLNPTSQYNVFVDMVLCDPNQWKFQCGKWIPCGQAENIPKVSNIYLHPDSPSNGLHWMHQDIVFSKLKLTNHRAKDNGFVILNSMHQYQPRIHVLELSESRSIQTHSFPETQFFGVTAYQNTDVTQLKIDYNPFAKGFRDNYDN
# Experiment: PBM E-score of 8-mer (E-score (dimensionless, -0.5 to 0.5)); Tbr is Tbrain of the sea star Patiria miniata (Pm) or the sea urchin Strongylocentrotus purpuratus (Sp); higher = stronger binding preference
# Settings: the construct has about 5 more residues each side
# Protocol: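 Universal protein-binding microarray (Agilent AMADID 016060, 60-bp probes with a 35-bp variable region) incubated with 200 nM GST-fused Strongylocentrotus purpuratus Tbr T-box DNA-binding domain (residues 362-554) in PBS pH 7.5. Scored for every ungapped 8-mer (given with its reverse complement) as E-score (range -0.5 to 0.5; >0.45 counts as bound) and Z-score of median probe intensity. Two replicate arrays (datasets 1 and 2).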
# 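Also: protein at 200 nM in PBS on universal double-stranded arrays.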
row,Sequence,PBM E-score of 8-mer
1,AACCTGAC,0.121 ± 0.003
2,AAGGTGCT,0.4354 ± 0.0022
3,AGGAGGTA,-0.0388 ± 0.051
4,CCTCAGAC,-0.204 ± 0.031
5,ATTACACC,0.358 ± 0.057
6,GGTGCAAA,0.3907 ± 0.0034
7,GGTGACAA,0.459 ± 0.011
8,GCCCCATA,-0.112 ± 0.064
9,TCGTAGCA,0.128 ± 0.038
10,AGTGTCAC,0.43943 ± 0.00026
11,TACTTGGA,-0.311 ± 0.035
12,AACCTCAG,-0.244 ± 0.045
13,GGTGACAC,0.4606 ± 0.0026
14,GTCGAGCA,0.0707 ± 0.028
15,CCCAACAC,0.343 ± 0.013
16,GTATTGAC,-0.0627 ± 0.015
17,CGTTTCCA,0.0866 ± 0.0024
18,CGGCGACA,0.296 ± 0.018
19,ACCACACT,0.328 ± 0.0063
20,GTGCGACA,0.398 ± 0.012
21,AGTAGAAT,-0.219 ± 0.017
22,TCAATCGA,-0.0374 ± 0.037
23,GCTGTTAC,0.0324 ± 0.031
24,CCTGTGAA,0.363 ± 0.011
25,CTCAACAC,0.269 ± 0.022

row,Sequence,PBM E-score of 8-mer
1,ACACACAT,0.328 ± 0.0053
2,AACGGGAT,-0.0959 ± 0.041
3,CCGGACGA,-0.223 ± 0.017
4,GCCACACC,0.421 ± 0.036
5,AGGTCAAT,-0.202 ± 0.093
6,TAGTGCCA,0.195 ± 0.009
7,TGCGAAAA,0.383 ± 0.038
8,ACAAGTGT,0.381 ± 0.019
9,CAGCATGA,-0.154 ± 0.015
10,AGCTATTG,-0.0351 ± 0.028
11,ATGTGCGA,0.47362 ± 0.00026
12,AGGAAACT,-0.0834 ± 0.015
13,CGACACCA,0.387 ± 0.014
14,GCATGTCC,-0.0875 ± 0.095
15,GCTGTCAA,0.318 ± 0.049
16,ACGTAGGG,-0.127 ± 0.051
17,CCCCTACG,-0.185 ± 0.019
18,CACTTCAC,0.39 ± 0.0097
19,ATGGGAAC,-0.109 ± 0.011
20,AGGTGTTC,0.3819 ± 0.00093
21,CCCTTACG,-0.0777 ± 0.068
22,GATGACAA,0.278 ± 0.026
23,AGGTGTAT,0.281 ± 0.011
24,GCCACCCC,0.181 ± 0.081
25,ACGTGTCT,0.204 ± 0.034

row,Sequence,PBM E-score of 8-mer
1,GACCTCTA,-0.234 ± 0.033
2,AGGGTGCC,0.267 ± 0.013
3,CATATCTA,-0.24 ± 0.025
4,CACACGTG,0.383 ± 0.0078
5,AGAAGTAT,-0.0503 ± 0.0051
6,AGTCGCAC,0.387 ± 0.0041
7,AGGGACTA,-0.1367 ± 0.00023
8,CATAACAC,0.405 ± 0.028
9,ACTCTTCG,0.113 ± 0.071
10,CCTTCCGC,0.168 ± 0.062
11,CTGCGTGA,0.172 ± 0.033
12,ACTGGTAC,-0.0857 ± 0.01
13,TACCTTGA,0.01 ± 0.065
14,TGCACCCA,-0.00634 ± 0.056
15,GAGTGCAA,0.0398 ± 0.012
16,ATGCCTGC,-0.295 ± 0.061
17,CCAGTATC,-0.199 ± 0.063
18,CATGAGTC,-0.08024 ± 0.00076
19,GCATAGAA,-0.126 ± 0.09
20,ATCCACAG,-0.0171 ± 0.029
21,TAGCGCGA,0.3785 ± 0.0014
22,CGAACAGA,0.0582 ± 0.028
23,CCCAGAGG,-0.127 ± 0.05
24,AACAGAGT,-0.0053 ± 0.1
25,CCACCCGC,0.105 ± 0.028

row,Sequence,PBM E-score of 8-mer
1,TCGCGAAA,0.403 ± 0.026
2,ACGAGGTG,0.419 ± 0.019
3,CGTGGGAC,0.0261 ± 0.0086
4,CGTGTCAA,0.4367 ± 0.0011
5,GGGGCGCA,-0.227 ± 0.038
6,CTAGGTGC,0.3603 ± 0.003
7,ACCTCCCT,0.00833 ± 0.034
8,GGCAGGGA,-0.182 ± 0.062
9,CATAACAA,0.00154 ± 0.064
10,GGTGAGAA,0.4745 ± 0.0016
11,CACTTGTC,0.375 ± 0.012
12,ATACAGAC,-0.0432 ± 0.019
13,ATGTAGGG,-0.355 ± 0.013
14,GGGTTAAA,-0.213 ± 0.063
15,AGCACTTG,0.168 ± 0.018
16,AGATGTCC,-0.309 ± 0.003
17,CGCGTGAC,0.355 ± 0.02
18,AAGGGTAT,-0.121 ± 0.02
19,CATTCGCC,-0.147 ± 0.039
20,CTCGCACA,0.37 ± 0.016
21,CAGACAAA,-0.0589 ± 0.033
22,CCTTTAAC,0.141 ± 0.02
23,CGTATCTC,-0.174 ± 0.0059
24,GCTGAGAA,0.26 ± 0.048
25,TCAACCCA,-0.174 ± 0.026

row,Sequence,PBM E-score of 8-mer
1,TCCAATAA,-0.0798 ± 0.025
2,ATGTCGCA,0.231 ± 0.039
3,ATCTCCAC,0.0376 ± 0.0077
4,CGATCCGA,-0.0614 ± 0.036
5,CTTCACAA,0.32 ± 0.0058
6,CCGGGATC,-0.0846 ± 0.051
7,CAGAGGAG,-0.063 ± 0.011
8,GGTTCATA,-0.0395 ± 0.039
9,GCGAACGA,0.283 ± 0.035
10,CGGGGGAC,-0.117 ± 0.088
11,CTCGCACC,0.451 ± 0.016
12,CGCGACAC,0.35396 ± 0.00035
13,ACTAGGTA,-0.0768 ± 0.014
14,CAAAAAGC,0.0694 ± 0.065
15,ACGCAAGC,-0.101 ± 0.061
16,AGCGAGTC,0.0305 ± 0.044
17,AATGTTAT,0.0346 ± 0.014
18,CTCTTCAC,0.292 ± 0.018
19,AACACCGC,0.299 ± 0.018
20,ACGAGGTC,-0.114 ± 0.018
21,ATCGCAAC,0.232 ± 0.0099
22,CGTTAGCA,0.37 ± 0.0046
23,CACCTGGA,0.297 ± 0.025
24,GCTTGTCA,0.12044 ± 2.8e-05
25,ATTTACCG,-0.131 ± 0.054

row,Sequence,PBM E-score of 8-mer
1,CTTCGCAC,0.461 ± 0.015
2,AGAGGTGC,0.394 ± 0.014
3,CGTAGGAA,-0.00351 ± 0.079
4,AGTATCGC,0.185 ± 0.0083
5,CCGTCAAC,0.24 ± 0.021
6,AAACCTCT,-0.292 ± 0.061
7,CACCTTCG,0.396 ± 0.017
8,AGCGAAAG,-0.123 ± 0.022
9,ATGCTTCG,0.0174 ± 0.071
10,AACTCACA,0.2436 ± 0.00066
11,ATGTGAGA,0.414 ± 0.018
12,CGGAGACA,-0.0395 ± 0.021
13,AAGTTGGT,-0.0114 ± 0.097
14,CACCATAC,-0.065 ± 0.011
15,ACGCCCAA,-0.049 ± 0.13
16,AGCCAACT,-0.173 ± 0.045
17,TGAGATAA,0.0687 ± 0.09
18,AGCGTCCC,-0.148 ± 0.0096
19,AAGTTTCT,0.0712 ± 0.037
20,ACCGTCTA,-0.0953 ± 0.012
21,GGAGACAC,0.193 ± 0.045
22,ATGTGTGC,0.299 ± 0.0091
23,TCTTGTCA,0.24 ± 0.014
24,GCGCGTCA,0.265 ± 0.028
25,AAAGCGCT,0.0608 ± 0.028

row,Sequence,PBM E-score of 8-mer
1,AACCTCCC,-0.0867 ± 0.0052
2,GGACACAC,0.0866 ± 0.0081
3,ACCACACG,0.26 ± 0.039
4,TGTGATAA,0.377 ± 0.017
5,GACACCTA,0.4778 ± 0.0018
6,ATTAGCAG,0.0716 ± 0.046
7,TACAGCGA,-0.193 ± 0.038
8,CGTTCGCC,0.11 ± 0.024
9,AACCCCGC,0.136 ± 0.034
10,AGTTTCAT,-0.233 ± 0.01
11,AACTTTCG,0.00917 ± 0.0092
12,CCTCGCAA,0.102 ± 0.077
13,CGACACGA,0.174 ± 0.041
14,GCCACACA,0.335 ± 0.0096
15,AGTGCGAG,0.408 ± 0.022
16,ATGCCCAT,-0.184 ± 0.01
17,GCCTGCAA,-0.0777 ± 0.016
18,CTCGTTAC,-0.116 ± 0.031
19,CACTCTCA,0.317 ± 0.00081
20,CCTCAAGA,-0.0881 ± 0.046
21,ATAAGTCA,-0.102 ± 0.017
22,CATTCGCA,0.384 ± 0.0068
